NPR2 activator: GC-B (human) receptor activation; activation, % at 10 µM; hit rate 0.11% among 370,000; P20594; HEK293-GC-B cells, CNP EC30, cGMP TR-FRET; 0% at EC30 CNP, 100% saturating CNP; AID 1920062;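 active means activation at 10 µM reaching about 35% in either raw or pattern-adjusted values, limit read from the data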
Rin1-Abl PPI inh: blocks binding of human Rin1 to Abl. AID 588664. P00519+Q13671. hit rate 0.4% among 360,000. TR-FRET Rin1/Abl binding, biochemical. inhibition, % at 7.35 µM; in the data active means inhibition above about 5%, passing the limit was not always enough
GC-A act: GC-A (human) enzyme activation; HEK293 GC-A cells, cGMP TR-FRET, EC30 ANP; 0% at EC30 ANP, 100% saturating ANP; activation, % at 10 µM; hit rate 0.14% among 370,000; in the data active means activation above about 40%
CaV13 ICDI inh: Primary screen for inhibitors of IQ motif and Ca2+-dependent inactivation inhibitor domain binding in CACNA1D, Förster resonance energy transfer in living cells, …; HEK cells, CFP/YFP FRET ICDI-IQ, plate reader, 10 min; percent FRET-ratio fall versus neutral wells; inhibition, % at 12.3 µM; hit rate 0.098% among 340,000;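 active means mean replicate inhibition of at least 30% and at least 1% of replicates passing that level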;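 further: 0% = median of the neutral control wells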
Rin1-Abl confirm: confirmation of inhibitors of human Rin1-Abl interaction | hit rate 49% among 1,300 | TR-FRET Rin1-Abl binding, purified proteins | inhibition, % at 7.35 µM | AID 602124 | shares compounds with Rin1-Abl PPI inh
GFP quencher: quenches GFP fluorescence, counter-screen for Rin1-Abl inhibitors; shares compounds with Rin1-Abl PPI inh; inhibitors/quenchers counterscreen; inhibition, % at 6.75 µM; hit rate 8.5% among 1,300; AID 602125;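 further: ABL1-eGFP fusion protein alone without its partner RIN1-SBP; 0% = protein with vehicle and 100% = wells lacking protein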
Active calls of the source: *. Most compounds without a hit are left out; they make up all but 0.67% or so of the library. Unless noted, no stated cut-off is given here; in the data, active means inhibition above about 6.5%; inactive means the rest.

CCOC(=O)c1ccc(CC(=O)c2ccc(O)c(O)c2O)o1 was read as NPR2 activator -5, Rin1-Abl PPI inh 14*, GC-A act -3, CaV13 ICDI inh -15, Rin1-Abl confirm 7.3* and GFP quencher 16*.
`O=C(NC(c1ccc(Cl)cc1)c1cc(Cl)c2cccnc2c1O)c1cccnc1` (stereo not drawn) gave NPR2 activator -1, Rin1-Abl PPI inh 3, GC-A act 3 and CaV13 ICDI inh -4.
For COc1ccc(OC)c(S(=O)(=O)ON2C(=O)c3ccccc3C2=O)c1 the results were NPR2 activator 44*, Rin1-Abl PPI inh 1, GC-A act 44* and CaV13 ICDI inh 0.
O=c1[nH]c(=S)[nH]c2nc(-c3ccccc3)cnc12 was read as NPR2 activator -7, Rin1-Abl PPI inh -2, GC-A act 2 and CaV13 ICDI inh -4.
Screening CCCN(CCC)C(=O)c1ccc2c(c1)S(=O)(=O)c1ccccc1C2=O returned NPR2 activator 3, Rin1-Abl PPI inh -4, GC-A act 4 and CaV13 ICDI inh -9.
Screening O=c1[nH]c2ccccc2nc1/C=C/c1ccc(O)cc1 returned NPR2 activator -3, Rin1-Abl PPI inh -3, GC-A act -6 and CaV13 ICDI inh -12.
O=c1c(OC2OC(CO)C(O)C(O)C2O)c(-c2ccc(O)c(O)c2)oc2cc(O)cc(O)c12 (stereo not drawn) was read as NPR2 activator -8, Rin1-Abl PPI inh 16*, GC-A act -2, CaV13 ICDI inh -6, Rin1-Abl confirm 15* and GFP quencher 4.
CCOC(CCn1c(SCC(=O)Nc2cc(C)on2)nc2ccccc2c1=O)OCC was read as NPR2 activator 1, Rin1-Abl PPI inh 9.4*, GC-A act 0, CaV13 ICDI inh 4, Rin1-Abl confirm -2 and GFP quencher 1.
Cc1cc(C)c(S(=O)(=O)N2CCCC(C(=O)N3CCOCC3)C2)c(C)c1 (stereo not drawn) was read as NPR2 activator 2, Rin1-Abl PPI inh 11*, GC-A act 1, CaV13 ICDI inh -5, Rin1-Abl confirm 8.9* and GFP quencher -1.
For Oc1ccc(/C=N/N=C/c2ccc(O)c(O)c2)cc1O the results were NPR2 activator -8, Rin1-Abl PPI inh 23*, GC-A act 0, CaV13 ICDI inh -18, Rin1-Abl confirm 57* and GFP quencher 16*.
`CN(Cc1c(C(=O)N(C)Cc2ccccc2)nc2ccccn12)CC1Cc2ccccc2O1` (stereo not drawn) gave NPR2 activator -2, Rin1-Abl PPI inh 2, GC-A act -6 and CaV13 ICDI inh -4.
COc1cc(NC(=O)c2cc(-c3ccc4c(c3)OCO4)on2)cc(OC)c1OC was read as NPR2 activator 2, Rin1-Abl PPI inh 12*, GC-A act 5, CaV13 ICDI inh -3, Rin1-Abl confirm -2 and GFP quencher -1.
`CCCOC(=O)c1ccc(NC(=O)CCC(=O)OCC)cc1` gave NPR2 activator 0, Rin1-Abl PPI inh 10*, GC-A act 4, CaV13 ICDI inh -4, Rin1-Abl confirm 14* and GFP quencher 2.
`CC(=O)NC(c1ccc(N(C)C)cc1)c1cc(Cl)c2cccnc2c1O` (stereo not drawn) gave NPR2 activator -3, Rin1-Abl PPI inh 6.6*, GC-A act 6, CaV13 ICDI inh -10, Rin1-Abl confirm 6.9* and GFP quencher 2.
Screening Cc1ccccc1Cn1cc(COC(=O)NCCc2ccccc2)nn1 returned NPR2 activator 1 and GC-A act 1.
`Cn1c(=O)c2c(nc(CN3CCN(C(=O)c4ccco4)CC3)n2Cc2cccc(Cl)c2)n(C)c1=O` gave NPR2 activator -9, Rin1-Abl PPI inh 7.1*, GC-A act -8, CaV13 ICDI inh -5, Rin1-Abl confirm -2 and GFP quencher 1.
COC(=O)c1cc(/C=C/c2ccccc2)on1 was read as NPR2 activator 6, Rin1-Abl PPI inh -2 and GC-A act 59*.
For O=C(O)c1cccc2cccc(-c3c4ccc(=O)c(O)c-4oc4c(O)c(O)ccc34)c12 the results were NPR2 activator 48*, Rin1-Abl PPI inh 41*, GC-A act -28, CaV13 ICDI inh -16, Rin1-Abl confirm 45* and GFP quencher 28*.
Screening CCNC(=O)N(C)[C@H]1C[C@H]2c3[nH]c4cccc(-c5cccc(F)c5)c4c3CCN2C(=O)[C@H]1[C@H](C)O returned NPR2 activator 12 and GC-A act -1.
Screening Cc1cccc(CCNC(=O)c2cc(S(=O)(=O)N3CCCCC3)c[nH]2)c1 returned NPR2 activator -11, Rin1-Abl PPI inh 0, GC-A act -10 and CaV13 ICDI inh -7.
Screening CN1C(=O)c2cc(NC(=O)Nc3ccccc3F)ccc2OC[C@H]2O[C@@H](CC(=O)NCc3ccc(-c4ccccc4)cc3)CC[C@@H]21 returned NPR2 activator -4 and GC-A act -3.
CC(=O)NC(c1ccccc1)c1cc(Cl)c2cccnc2c1O (stereo not drawn) was read as NPR2 activator 5, Rin1-Abl PPI inh 12*, GC-A act -1, CaV13 ICDI inh -6, Rin1-Abl confirm 10* and GFP quencher 5.
Screening CC(=O)CC[C@H]1CC[C@]2(CCCN(C(=O)c3ccno3)C2)O1 returned NPR2 activator 1 and GC-A act 1.
For Cc1ccc2c(c1)c1c3n2CCN(C(=O)CN2CCN(C)CC2)C3CCC1 (stereo not drawn) the results were NPR2 activator -5, Rin1-Abl PPI inh -2, GC-A act 4 and CaV13 ICDI inh -4.
`COc1cc(S(=O)(=O)Nc2ccccc2)ccc1NC=O` gave NPR2 activator -2, Rin1-Abl PPI inh 5.4*, GC-A act 1, CaV13 ICDI inh -7, Rin1-Abl confirm -2 and GFP quencher 1.
Screening O=C(CSc1nnc(COc2ccccc2)n1-c1ccc(Cl)cc1)Nc1ccccc1-c1ccccc1 returned NPR2 activator -16 and GC-A act -13.
`O=C1NC(=S)S/C1=C\c1ccc(SCc2ccccc2)o1` gave NPR2 activator 5, Rin1-Abl PPI inh 4, GC-A act -3 and CaV13 ICDI inh -4.
For CCCCCN1CCCCC(NC(=O)c2c(F)cccc2F)C1=O (stereo not drawn) the results were NPR2 activator 4 and GC-A act 0.
Cc1ccc(-n2c(Cc3cccs3)nnc2SCC(=O)Nc2ccccc2-c2ccccc2)cc1 was read as NPR2 activator -13 and GC-A act -17.
Screening CCn1cc(C(=O)NCCCOC(C)C)c(=O)c2cc(S(=O)(=O)N3CCC(C)CC3)ccc21 returned NPR2 activator 4, Rin1-Abl PPI inh 13*, GC-A act 9, CaV13 ICDI inh -3, Rin1-Abl confirm 1 and GFP quencher -5.

Bioassay records deposited in PubChem BioAssay by several laboratories.
